Measurements from the supplement of paper PMC6555819.

Key:
Experiment in all cases: PBM binding z-score (relative to random genomic background probes); higher = stronger binding; sequences stand for … in GC…GCGATTGACAGCGTAGAATGAAGG
[1] = test system: FXR:RXRa (NR concentration 270 nM, RXRa partner concentration 90 nM)
Method in brief: (§1)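 Each nuclear receptor dimer, without ligand, was incubated for 1 h on custom Agilent 4×180K protein-binding microarrays. Binding was detected with antibodies against each partner (one per run), and scanned fluorescence was regression-normalized. The binding z-scores are referenced to random human genomic background probes.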

[2] = test system: LXRa:RXRa (NR concentration 270 nM, RXRa partner concentration 90 nM)
Method in brief: as §1

[3] = test system: LXRa homodimer (NR concentration 270 nM)
Method in brief: as §1

[4] = test system: LXRb:RXRa (NR concentration 270 nM, RXRa partner concentration 90 nM)
Method in brief: as §1

[5] = test system: LXRb homodimer (NR concentration 270 nM)
Method in brief: as §1

[6] = test system: PPARa:RXRa (NR concentration 270 nM, RXRa partner concentration 90 nM)
Method in brief: as §1

[7] = test system: PPARg:RXRa (NR concentration 180 nM, RXRa partner concentration 90 nM)
Method in brief: as §1

[8] = test system: PPARg:RXRa 270nM:90nM, anti-RXR (NR concentration 270 nM, RXRa partner concentration 90 nM)
Method in brief: as §1

[9] = test system: PPARg:RXRa 30nM:10nM, anti-RXR (NR concentration 30 nM, RXRa partner concentration 10 nM)
Method in brief: as §1

[10] = test system: PPARg:RXRa 90nM:30nM, anti-RXR (NR concentration 90 nM, RXRa partner concentration 30 nM)
Method in brief: as §1

[11] = test system: PPARg:RXRa DBDmut IVT, anti-RXR (DBD mutation: RXRa K156A/R161A, NR concentration 270 nM, RXRa partner concentration 90 nM)
Method in brief: as §1

[12] = test system: PPARg:RXRa IVT, anti-PPARg (NR concentration 270 nM, RXRa partner concentration 90 nM)
Method in brief: as §1

[13] = test system: PPARg DBDmut:RXRa IVT, anti-PPARg (DBD mutation: PPARg1 K132A/R137A, NR concentration 270 nM, RXRa partner concentration 90 nM)
Method in brief: as §1

[14] = test system: PPARg DBDmut IVT, anti-PPARg (DBD mutation: PPARg1 K132A/R137A, NR concentration 270 nM)
Method in brief: as §1

[15] = test system: PPARg homodimer (NR concentration 180 nM)
Method in brief: as §1

[16] = test system: PXR:RXRa (NR concentration 270 nM, RXRa partner concentration 90 nM)
Method in brief: as §1

[17] = test system: PXR homodimer (NR concentration 270 nM)
Method in brief: as §1

[18] = test system: RARa:RXR (NR concentration 270 nM, RXRa partner concentration 90 nM)
Method in brief: as §1

[19] = test system: RARa homodimer (NR concentration 270 nM)
Method in brief: as §1

[20] = test system: RARb:RXRa (NR concentration 270 nM, RXRa partner concentration 90 nM)
Method in brief: as §1

Sequence	PBM binding z-score [1]	PBM binding z-score [2]	PBM binding z-score [3]	PBM binding z-score [4]	PBM binding z-score [5]	PBM binding z-score [6]	PBM binding z-score [7]	PBM binding z-score [8]	PBM binding z-score [9]	PBM binding z-score [10]	PBM binding z-score [11]	PBM binding z-score [12]	PBM binding z-score [13]	PBM binding z-score [14]	PBM binding z-score [15]	PBM binding z-score [16]	PBM binding z-score [17]	PBM binding z-score [18]	PBM binding z-score [19]	PBM binding z-score [20]
CCGACTGGGGCAGACAGGTTACCATACCATCCGG	-0.305	-0.476	-0.144	-0.341	-0.833	0.114	0.832	0.0365	-0.675	-0.262	1.38	1.47	0.134	-1.89	-0.172	-0.453	-0.382	-0.441	-0.217	0.69
AGAGTGAGGTTATACGTAGATCAGGGAAGAAAGT	2.32	2.18	0.433	2.06	0.71	2.91	1.11	1.19	0.329	0.849	0.49	0.769	1.06	0.722	1.66	1.39	1.28	1.65	1.14	1.78
ATCGAAAGGTCGTGAGGTGAGAATACAGAAAGGC	5.69	4.09	0.3	3.37	0.293	5.61	4.61	4.58	1.99	3.09	0.36	2.7	1.67	0.86	1.7	3.16	0.322	4.19	0.587	4.13
CCTCGGAGGACAACAGGGGGTCAGAGCTGCCAGA	1.81	2.48	0.582	3.99	2.09	3.22	1.09	1.92	-0.264	1.13	-0.238	1.33	0.527	1.03	1.56	3.18	0.0814	3.3	0.607	2.71
CCTCGGAGGACAGAAGGTTAGAGCTGTCCGCTTT	0.0561	0.0136	-0.236	-0.312	-1.14	-0.123	-0.506	-0.434	-0.944	-0.855	-0.501	-0.792	-1.88	-2.87	-0.233	-0.354	-0.764	0.0468	-1.07	1.12
ATCTCTAGGTATGACTCAGTTCAGTGAAGAACGC	0.312	0.266	0.305	0.205	0.789	0.0186	0.264	0.0643	-0.0117	0.0715	0.262	0.638	0.456	1.61	0.371	0.877	1.49	0.389	0.624	0.243
TTACCAAGGTGAAGTTCGTTGATCCCTCTGTAGA	1.07	1.09	-0.342	0.617	-0.644	1.98	1.16	2.35	0.877	2.05	2.04	2.68	0.229	0.131	0.308	1.23	0.329	0.86	-0.298	1.75
GCTTGTAGATCAAGGCTAAGAAAGACTAAGCTAA	-1.48	-0.741	-0.903	-0.837	-0.875	-0.665	-0.447	-0.418	-0.329	-0.359	0.902	-0.107	-0.0292	-0.466	-1.05	-0.743	-0.42	-0.679	-0.656	-0.482
CGTCCAAGGTCAATGCTAGGTCAGGGAAAGCATT	6.82	5.42	2.86	4.1	0.919	5.17	4.49	4.52	1.47	3.37	2.8	4.06	-0.00201	-0.912	3.8	4.55	0.675	5.55	0.824	5.31
TTACCAAGGTGAAGGTCGTTAATCCCTCTGTAGA	1.32	1.12	-0.236	1.22	-0.624	2.49	2.65	3.89	1.82	3.43	1.67	3.05	-0.743	-0.257	0.621	1.28	0.0227	1.65	-0.0474	1.98
TCACATAGGTAAACAGGTGAAAGTCCGTAAGTTA	0.14	0.698	0.285	0.803	-0.368	2.06	1.27	2.75	3.62	3.11	2.55	2.23	0.587	0.655	1.1	0.542	0.449	0.976	-0.0341	0.847
GCAGACAGGTGAAACGCAGGTACCTCAGGGTGGC	-0.505	-0.351	-1.08	-0.737	-1.1	0.616	0.419	-0.439	-0.666	-0.889	0.673	0.204	-1.1	-1.9	-1.33	-0.784	-0.782	-0.474	-1.48	0.346
GCTTGCGGGTCAAAGGTTATAGCATGAATAGAAT	7	5.1	0.347	5.46	-0.491	7.24	11.2	9.57	9.43	9.99	6.08	6.75	0.506	0.0418	2.11	6.07	0.118	7.94	0.537	4.53
AGTCAAAGTTCATCTAGGTAACGTCAGATATGCT	6.97	6.1	5.62	4	1.91	4.87	6.42	6.54	3.63	5.58	1.33	4.32	2.61	1.98	5.02	5.36	7.19	4.41	2.97	4.96
